Test results published in PubChem BioAssay AID686978 (National Center for Advancing Translational Sciences (NCATS), 2013).
Among all 420,000 compounds or so, about 64,000 (15%) were called active. About 27% were inconclusive and are not listed. The call rests on the fitted dose curve; in most records, active means well fitted inhibition curve with a large enough effect; inconclusive means small, poorly fitted or top-dose-only effect; inactive means flat fitted curve, though single readings scatter. These entries were drawn from the full list.

Experiment: qHTS for Inhibitors of human tyrosyl-DNA phosphodiesterase 1 (TDP1): qHTS in cells in absence of CPT; further: nearly all actives have a fitted effect of over 55% in size
Conditions: DT40 Tdp1-/- hTDP1 cells, no CPT, ATP luminescence, 48 h; activity change, negative = growth inhibition: at 46.2 µM (top of the series)
Excerpt: Human tyrosyl-DNA phosphodiesterase 1 (TDP1) is a novel repair gene, and we propose to use it as a new target for anticancer drug development. TDP1 is not an essential protein, but under treatment with topoisomerase I poison (camptothecin: CPT), TDP1 works as a critical factor for cell survival. To directly identify novel TDP1 inhibitors active in a cellular environment, we have knocked-out the Tdp1 gene in chicken DT40 cells (Tdp1-/-) and generated a complemented counterpart cells that contains a stable transfection of the human TDP1 gene (Tdp1-/-;hTDP1 cells). For the primary screen, Tdp1-/-;hTDP1 cells will be exposed to small molecules in the presence or absence of CPT, and their growth kinetics will be evaluated after 48 hours by measuring ATP activity. […] The hit compounds will then be evaluated in the presence or absence of CPT using Tdp1-/- cells. […] In tertiary assays, biochemical gel-based assays will be used to assess whether the hit compounds specifically target TDP1.
To this end, we have screened this cell line against the MLSMR in two primary screens. In one screen we add CPT and in the other we screen in the absence of CPT; this AID represents the screen where CPT was absent.
NIH Chemical Genomics Center [NCGC]
NIH Molecular Libraries Probe Centers Network [MLPCN]
Assay Submitter (PI): Yves Pommier, NCI
DT40-hTDP1 cells without 20 nM Camptothecin (add 20 microL of DMSO in 1 L of cell culture medium) were dispensed at 400 cells/5microL/well in tissue culture treated 1536-well white wall/solid bottom assay plates (Greiner Bio-One North America, NC, U.S.A.) using a Multidrop Combi 8 channel dispenser (Thermo Fisher, Waltham, MA, USA). 23 nL compounds and controls were transferred using the pin tool (Kalypsys, San Diego, CA, USA) to the assay plates. The assay plates were then incubated at 37 masculineC for a minimum 48 hr. Three microL of Cell Titer Glo solution was added to the plates and incubated at RT in dark for 30 min. Luminescence was read using ViewLux (Perkin Elmer) with 1 sec exposure slow speed, high gain and 2x binning.
On the % scale 0 is the no-effect control and ±100 the full control effect; potency means the concentration at half of the fitted maximal effect.

Row | SMILES | activity change, negative = growth inhibition | Potency
1 | O=C(Nc1ccc([N+](=O)[O-])cc1)C1(c2ccccc2)CCOCC1 | -23.3% (inactive) | –
2 | CCCn1c(=N)n(CC(O)COc2ccccc2OC)c2ccccc21 (configuration not stated) | – | 7.31 µM (active)
3 | CCC(C)Sc1nc2c(cnn2-c2ccc(F)cc2)c(=O)[nH]1 (configuration not stated) | -24.8% (inactive) | –
4 | CCCCNC(=O)N(O)C1N(/N=C/c2ccc(N(C)C)cc2)C(=S)SC1(C)C (configuration not stated) | -11% (inactive) | –
5 | Cc1ccc(C(=O)Nc2nc(-c3ccccc3)ns2)cc1 | -25.5% (inactive) | –
6 | Clc1ccc(N/N=C/c2cccs2)nn1 | -11.9% (inactive) | –
7 | O=C(COC(=O)c1c(Cl)cccc1Cl)Nc1cccc(S(=O)(=O)NC2=NCCCCC2)c1 | 13.1% (inactive) | –
8 | CC(C)CN1C(=O)CN(S(C)(=O)=O)CC1(C)C(=O)NCc1ccccc1 (configuration not stated) | 8.49% (inactive) | –
9 | CCOC(=O)c1c(N)sc2c1CCCC2=O | -23.7% (inactive) | –
10 | CN(CCc1ccccn1)C(=O)CCC1CCCN(Cc2ccccc2OC(F)F)C1 (configuration not stated) | -10.5% (inactive) | –
11 | O=C(Nc1c2c(nn1-c1ccccc1)CS(=O)(=O)C2)C1CCCC1 | -18.2% (inactive) | –
12 | Cc1ccc(N2CC(C(=O)Nc3cc(Cl)ccc3-n3cncn3)CC2=O)cc1 (configuration not stated) | – | inactive
13 | CCc1ccccc1NC(=O)CN1CCN(C(=O)c2cc(C3CC3)nn2-c2ccccc2)CC1 | – | 23.1 µM (active)
14 | C=CC[n+]1c(-c2ccc(C)cc2)csc1NNC(=O)Nc1ccccc1 | – | 9.2 µM (active)
15 | CCN(CC)CCNC(=O)CN1N=C(c2ccc(OC)cc2)CCC1=O | -5.02% (inactive) | –
16 | COc1ccc(Cl)cc1NC(=O)CN(C)C(=O)CNC(=O)C12CC3CC(CC(C3)C1)C2 | -50.7% (inactive) | –
17 | Cc1ccc(CN2COc3cc(C)c4c(oc(=O)c5ccccc54)c3C2)cc1 | -25.3% (inactive) | –
18 | CC(CN1CCCCC1)c1ccccc1 (configuration not stated) | -5.65% (inactive) | –
19 | CCc1c(C)c2c(C)[nH]nc2oc1=O | -25% (inactive) | –
20 | CC1CCC2CCCCC2N1C(=O)c1cc([N+](=O)[O-])cc([N+](=O)[O-])c1 (configuration not stated) | – | 18.4 µM (active)
21 | C/C(=N\NC(=O)CC(C)C)c1c(C(F)(F)F)[nH]n(-c2nc3ccccc3s2)c1=O | -8.53% (inactive) | –
22 | O=C(COC(=O)/C=C/c1ccc(Br)o1)Nc1cccc(S(=O)(=O)N2CCOCC2)c1 | 9.84% (inactive) | –
23 | COc1ccc(Nc2nc(NCc3ccco3)nc(N/N=C/c3ccccc3Cl)n2)cc1 | – | 23.1 µM (active)
24 | O=C(Nc1ccccc1Cl)NC1(C(=O)N2CCOCC2)CCCCC1 | -7.24% (inactive) | –
25 | COc1ccc(CCNCC(O)Cn2ccc3ccccc32)cc1OC (configuration not stated) | -22% (inactive) | –
26 | O=C(C1CCC1)N1CCN(S(=O)(=O)c2ccc([N+](=O)[O-])cc2)CC1 | 3.7% (inactive) | –

Row | SMILES | activity change, negative = growth inhibition | Potency
27 | Cc1cc(C(F)F)nn1CC(=O)NC1CCCCCC1 | 2.11% (inactive) | –
28 | CC1CCCC(NC(=O)COC(=O)c2ccccc2C(=O)N(C)C2CCCCC2)C1C (configuration not stated) | – | 14.6 µM (active)
29 | Cc1cccc(C)c1NC(=O)C1(N(C(=O)c2ccccn2)c2ccc(O)cc2)CCCCC1 | 3.63% (inactive) | –
30 | COc1ccc(CCNC(=O)CSCc2ccc(Br)cc2)cc1OC | -20.4% (inactive) | –
31 | COc1cccc(CN(C)C(=O)CC[C@H]2O[C@@H](n3cnc4c(NC(=O)c5ccccc5)ncnc43)[C@H](O)[C@@H]2O)c1 | -11.4% (inactive) | –
32 | CC1(C)OC(=O)C(=CSc2ccc(C(C)(C)C)cc2)C(=O)O1 | -13.5% (inactive) | –
33 | Nc1nc(SCc2ccccc2Cl)n[nH]1 | -17.1% (inactive) | –
34 | C=CCNc1nnc(C)c2ccccc12 | -5.04% (inactive) | –
35 | CC[C@]12c3[nH]c4cc(CCC(=O)N(C)C)ccc4c3CCN1C(=O)[C@@H](CC(=O)NCc1ccco1)C[C@@H]2C(=O)N1CCN(C(=O)c2ccco2)CC1 | -10.2% (inactive) | –
36 | O=C(c1ccc2c(c1)OCO2)N1CCNc2ccccc2C1 | -12.9% (inactive) | –
37 | COCCCN1C(=O)C(CC(=O)NCc2cccs2)CC(C(=O)N2CCOCC2)=C1C (configuration not stated) | 3.62% (inactive) | –
38 | CCc1ccc(-c2nn(-c3ccccc3C)cc2C(=O)N2CCN(C3CCS(=O)(=O)C3)CC2)cc1 (configuration not stated) | 4.44% (inactive) | –
39 | O=C(O)c1ccccc1C(=O)Nc1ccccc1[N+](=O)[O-] | -0.699% (inactive) | –
40 | COc1ccc(N2CCN(C(=O)c3ccc(N4CCCCS4(=O)=O)cc3)CC2)cc1 | -14.6% (inactive) | –
41 | CCOC(=O)c1c(C)[nH]c(C)c1C(=O)CSc1nc(N)cc(N)n1 | -4.75% (inactive) | –
42 | N#Cc1nc(COc2ccc(-c3ccccc3)cc2)oc1NCc1cccnc1 | – | 25.9 µM (active)
43 | Cc1cc(=O)n2nc(N3CCC(C(=O)Nc4c(F)c(F)c(F)c(F)c4F)CC3)sc2n1 | 7.4% (inactive) | –
44 | Cc1ccc(C)c(S(=O)(=O)c2nnn3c2nc(N2CCOCC2)c2sccc23)c1 | – | 23.1 µM (active)
45 | CC(=O)C[C@@H]1OC[C@H](CO)N1S(=O)(=O)c1ccc(C)cc1 | – | inactive
46 | Cc1cccc(C(=O)NCCCN(C)CCCNC(=O)c2cccc(C)c2)c1 | -2.23% (inactive) | –
47 | O=c1[nH]c(SCc2ccccc2)nnc1-c1ccccc1 | -13.7% (inactive) | –
48 | O=C(NCN1CCN(CCO)CC1)c1cnccn1 | -12.6% (inactive) | –
49 | CCNC(=O)C1(C)CCN(C(=O)c2ccccc2)C1 (configuration not stated) | -2.76% (inactive) | –
50 | COc1cc(C(=O)Nc2cc(C(F)(F)F)ccc2N2CCOCC2)ccc1O | -18.6% (inactive) | –
51 | CCOc1ccc(NC(=O)N(CCC(C)C)C(C)c2ccco2)cc1 (configuration not stated) | – | 20.6 µM (active)
52 | CC(=O)c1ccc(-c2nnc(CCC(=O)N(C)Cc3cnc4ccccn34)o2)s1 | -11.2% (inactive) | –
